Records with an inconclusive call do not appear. The call rests on the fitted dose curve; in most records, active means well fitted inhibition curve with a large enough effect; inconclusive means small, poorly fitted or top-dose-only effect; inactive means no such curve, though single readings can be large or run the other way.
What follows are compounds tested against Cytochrome P450 2C9 (Homo sapiens) (UniProt P11712) (assay: qHTS Assay for Inhibitors and Substrates of Cytochrome P450 2C9 (AID 883; further: nearly all actives have a fitted effect of over 60% in size)). Settings: recombinant CYP2C9, luciferin-H luminescence, 60 min; series mostly up to 57.1 µM; activity change, negative = inhibition: at the top concentration.
How it was run: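 Human CYP2C9 (10nM) hydroxylated Luciferin-H (100uM, at its KM) to luciferin in 25mM KPO4. Compound was preincubated 10 min at 37C, then NADPH regeneration started a 60 min reaction at 37C. Luminescence was read after detection reagent, normalized to 57uM sulphaphenazole.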
On the % scale 0 is the no-effect control and ±100 the full control effect.

Cytochrome P450 2C9 (Homo sapiens), sequence (P11712 whole entry, looked up): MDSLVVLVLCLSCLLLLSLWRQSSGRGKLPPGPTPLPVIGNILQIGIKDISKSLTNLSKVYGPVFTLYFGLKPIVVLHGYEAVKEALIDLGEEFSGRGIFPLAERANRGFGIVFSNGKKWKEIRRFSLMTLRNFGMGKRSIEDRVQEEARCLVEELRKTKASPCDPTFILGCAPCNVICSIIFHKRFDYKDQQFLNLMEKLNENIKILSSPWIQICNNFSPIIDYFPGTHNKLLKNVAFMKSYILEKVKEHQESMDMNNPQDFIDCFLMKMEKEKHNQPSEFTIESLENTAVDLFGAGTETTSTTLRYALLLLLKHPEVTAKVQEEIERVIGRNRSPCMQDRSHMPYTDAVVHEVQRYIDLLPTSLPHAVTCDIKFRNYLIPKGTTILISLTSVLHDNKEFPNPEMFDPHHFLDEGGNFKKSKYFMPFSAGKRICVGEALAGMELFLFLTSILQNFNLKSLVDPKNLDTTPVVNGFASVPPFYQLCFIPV

Activity change, negative = inhibition, inactive:
NCCC[C@@H](CC(=O)N[C@@H]1CCCC[C@H]1C(=O)N[C@H](CC(=O)N[C@@H](CCC(=O)O)CC(=O)O)Cc1c[nH]c2ccccc12)NC(=O)C[C@H](Cc1ccccc1)NC(=O)[C@@H]1CCCC[C@H]1N 21.9%
NCCC[C@@H](CC(=O)N[C@@H]1CCNC[C@H]1C(=O)N[C@H](CC(=O)N[C@@H](CCC(=O)O)CC(=O)O)Cc1c[nH]c2ccccc12)NC(=O)C[C@H](Cc1ccccc1)NC(=O)[C@@H]1CCCC[C@H]1N -9.9%
CC(C)C[C@@H](CC(=O)N[C@@H](CCC(=O)O)CC(=O)O)NC(=O)[C@@H]1CNCC[C@H]1NC(=O)C[C@H](CCCN)NC(=O)C[C@H](Cc1c[nH]c2ccccc12)NC(=O)[C@@H]1CNCC[C@H]1N -22.6%
COc1ccc(-c2coc3ccc(O[C@@H]4O[C@@H](COC(C)=O)[C@@H](OC(C)=O)[C@@H](OC(C)=O)[C@H]4OC(C)=O)c(OC(C)=O)c3c2=O)cc1 -14%
CC(C)[C@@H](CC(=O)N[C@@H]1CCCC[C@H]1C(=O)N[C@H](CC(=O)N[C@@H](CCC(=O)O)CC(=O)O)Cc1ccccc1)NC(=O)C[C@H](Cc1ccccc1)NC(=O)[C@@H]1CCCC[C@H]1N -22.3%
NCCC[C@@H](CC(=O)N[C@@H]1CCNC[C@H]1C(=O)N[C@H](CC(=O)N[C@@H](CCC(=O)O)CC(=O)O)Cc1ccccc1)NC(=O)C[C@H](Cc1c[nH]c2ccccc12)NC(=O)[C@@H]1CCCC[C@H]1N 66.5%
CC(C)C[C@@H](CC(=O)N[C@@H](CCC(=O)O)CC(=O)O)NC(=O)[C@@H]1CCCC[C@H]1NC(=O)C[C@@H](NC(=O)C[C@H](Cc1ccccc1)NC(=O)[C@@H]1CNCC[C@H]1N)C(C)C 10.3%
NCCC[C@@H](CC(=O)N[C@@H]1CCCC[C@H]1C(=O)N[C@H](CC(=O)N[C@@H](CCC(=O)O)CC(=O)O)Cc1ccccc1)NC(=O)C[C@H](Cc1c[nH]c2ccccc12)NC(=O)[C@@H]1CNCC[C@H]1N -35%
CC(C)C[C@@H](CC(=O)N[C@@H](CCCN)CC(=O)N[C@@H]1CCNC[C@H]1C(=O)N[C@H](CC(=O)N[C@@H](CCC(=O)O)CC(=O)O)Cc1ccccc1)NC(=O)[C@@H]1CNCC[C@H]1N -24.5%
CC(C)C[C@@H](CC(=O)N[C@@H](CCCN)CC(=O)N[C@@H]1CCNC[C@H]1C(=O)N[C@H](CC(=O)N[C@@H](CCC(=O)O)CC(=O)O)Cc1ccccc1)NC(=O)[C@@H]1CCCC[C@H]1N -26.4%
CC(C)C[C@@H](CC(=O)N[C@@H](CCC(=O)O)CC(=O)O)NC(=O)[C@@H]1CCCC[C@H]1NC(=O)C[C@@H](NC(=O)C[C@H](Cc1c[nH]c2ccccc12)NC(=O)[C@@H]1CNCC[C@H]1N)C(C)C -15.1%
NCCC[C@@H](CC(=O)N[C@@H]1CCCC[C@H]1C(=O)N[C@H](CC(=O)N[C@@H](CCC(=O)O)CC(=O)O)Cc1ccccc1)NC(=O)C[C@H](Cc1ccccc1)NC(=O)[C@@H]1CNCC[C@H]1N -28.2%
CC(C)C[C@@H](CC(=O)N[C@@H](CCC(=O)O)CC(=O)O)NC(=O)[C@@H]1CCCC[C@H]1NC(=O)C[C@H](CCCN)NC(=O)C[C@H](Cc1c[nH]c2ccccc12)NC(=O)[C@@H]1CCCC[C@H]1N 1.07%
CC(C)C[C@@H](CC(=O)N[C@@H](CCC(=O)O)CC(=O)O)NC(=O)[C@@H]1CNCC[C@H]1NC(=O)C[C@H](CCCN)NC(=O)C[C@H](Cc1c[nH]c2ccccc12)NC(=O)[C@@H]1CCCC[C@H]1N -20.9%
NCCC[C@@H](CC(=O)N[C@@H]1CCNC[C@H]1C(=O)N[C@H](CC(=O)N[C@@H](CCC(=O)O)CC(=O)O)Cc1ccccc1)NC(=O)C[C@H](Cc1ccccc1)NC(=O)[C@@H]1CCCC[C@H]1N -16.3%

Reference: PubChem BioAssay (NCATS)
